This passage reports Potency and outcome results from PubChem BioAssay (NCATS).

Each structure is given as a SMILES string. Inconclusive results are not listed. Calls of active or inactive are those of the source. Calls come from the whole dose curve; as a rule, active = well fitted curve in the direction sought with a large enough effect; inconclusive = small, poorly fitted or top-dose-only effect, or another doubt; inactive = no such curve, though single readings can be large; an effect the other way counts as inactive or inconclusive.

A short description of test [1]: P-glycoprotein substrates identified in KB-8-5-11 adenocarcinoma cell line, qHTS therapeutic library screen (AID 1346987). Note: nearly all actives have a fitted effect of over 65% in size. Note: potency is the fitted concentration of half-maximal effect. The conditions noted are these: outcome: dose series up to 44.5 µM unless noted. The gist of the method: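 KB-8-5-11: colchicine-selected sub-line of KB-3-1 over-expressing P-gp; assay medium lacked colchicine. 72 h drug exposure at 37 degree C, CellTiter-Glo.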
A general note: qHTS replaces the single test concentration by a dilution series.

Test [2] in a line: NS1 protein of Zika virus - qHTS assay to identify small molecule inhibitors in human HEK 293 cells (AID 1347053). Note: series mostly up to about 46 µM; nearly all actives have a fitted effect of over 55% in size. The gist of the method:
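HEK 293 cells, seeded 20 h at 37 C, were pretreated with compound 1 h, then infected with ZIKV MR766 (MOI = 0.5) for 24 h. NS1 was read by TR-FRET with two anti-NS1 antibodies, normalized to uninfected and infected wells.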

A short description of test [3]: qHTS of pediatric cancer cell lines to identify multiple opportunities for drug repurposing: Primary screen for TC32 cells (AID 1347089). Note: nearly all actives have a fitted effect of over 60% in size. The gist of the method: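 Measured quantity: luminescence from CellTiter-Glo, reflecting metabolically active TC32 cells following 48 h of compound. Curves came straight from multi-point titrations, with 8 or 11 points in primary and 11 in confirmatory screening.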

A short description of test [4]: qHTS of pediatric cancer cell lines to identify multiple opportunities for drug repurposing: Primary screen for SJ-GBM2 cells (AID 1347091). The gist of the method: (§1)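 Cell viability, CellTiter-Glo luminescence; 500-1,000 cells/well, 8- or 11-point titration, 48 h compound exposure at 37 degrees C, 5% CO2. Controls: DMSO neutral, bortezomib 2.3 µM final as positive.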

Test [5] can be described thus: qHTS of pediatric cancer cell lines to identify multiple opportunities for drug repurposing: Primary screen for A673 cells (AID 1347092). Note: nearly all actives have a fitted effect of over 45% in size. Note: potency is the fitted concentration of half-maximal effect. The gist of the method: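 Cells are plated, rested 5 h, dosed by pintool, incubated 48 h, then lysed with CellTiter-Glo and read by luminescence. DMSO is the neutral control; bortezomib at 2.3 uM final is the positive control.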

Test [6] is described as follows: qHTS of pediatric cancer cell lines to identify multiple opportunities for drug repurposing: Primary screen for BT-37 cells (AID 1347094). Note: series mostly up to about 57 µM. In outline: (§2)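 Viability was measured as metabolically active cells after 48 hours of treatment, read by CellTiter-Glo luminescence. Compounds were tested at multiple final concentrations, giving concentration-response curves.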

A short description of test [7]: qHTS of pediatric cancer cell lines to identify multiple opportunities for drug repurposing: Primary screen for U-2 OS cells (AID 1347096). Note: nearly all actives have a fitted effect of over 50% in size. In outline: (§3)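 Cells (500-1,000/well) rested 5 h, then received compounds for 48 h; metabolically active cells were measured by CellTiter-Glo luminescence. Final concentrations spanned up to 46 µM (MIPE, 11-point) or 0.59 nM-46 µM (NPC, 8-point) in primary screens, 11-point in follow-ups.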

Test [8] in a line: qHTS of pediatric cancer cell lines to identify multiple opportunities for drug repurposing: Primary screen for SK-N-SH cells (AID 1347098). Note: nearly all actives have a fitted effect of over 65% in size. In outline: as §3
A short description of test [9]: qHTS of pediatric cancer cell lines to identify multiple opportunities for drug repurposing: Primary screen for BT-12 cells (AID 1347101). Note: nearly all actives have a fitted effect of over 25% in size. The gist of the method: as §3
Test [10] is described as follows: qHTS of pediatric cancer cell lines to identify multiple opportunities for drug repurposing: Primary screen for DAOY cells (AID 1347090). Note: series mostly up to about 46 µM; nearly all actives have a fitted effect of over 55% in size. The gist of the method: as §1
Test [11] is described as follows: qHTS of pediatric cancer cell lines to identify multiple opportunities for drug repurposing: Primary screen for SK-N-MC cells (AID 1347093). Note: series mostly up to about 46 µM. In outline:
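Metabolically active cells were quantified by ATP-dependent luminescence (CellTiter-Glo, 15 min at room temperature) following 48 h treatment. Cells had been plated at 500-1,000 per well and settled for 5 h beforehand.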

Test [12] is described as follows: qHTS of pediatric cancer cell lines to identify multiple opportunities for drug repurposing: Primary screen for NB-EBc1 cells (AID 1347095). The gist of the method:
as §2

Test [13] is described as follows: qHTS of pediatric cancer cell lines to identify multiple opportunities for drug repurposing: Primary screen for NB1643 cells (AID 1347099). Note: nearly all actives have a fitted effect of over 50% in size. In outline:
as §2

A short description of test [14]: qHTS of pediatric cancer cell lines to identify multiple opportunities for drug repurposing: Primary screen for LAN-5 cells (AID 1347100). The gist of the method:
as §3

Regarding `CCCCO`, in test [1], the Potency entry is “inactive”.

As to `NCC(O)CC(=O)O` (stereo unspecified), the Potency entry in test [1] was “inactive”.

Take `CC1CC(OC(=O)C(O)c2ccccc2)CC(C)(C)C1` (stereo unspecified): in test [1], the Potency result was “inactive”.

With `NC(=O)[C@@H]1CCCN1C(=O)[C@H](Cc1cnc[nH]1)NC(=O)[C@@H]1CCC(=O)N1`, in test [1], the Potency result was “inactive”.

Take `COc1ccc2c(c1)OC(C)(C)C(c1ccccc1)C2c1ccc(OCCN2CCCC2)cc1` (stereo unspecified): the Potency in test [1] is 20.6 µM (active).

For `FC(F)(F)C(F)(F)C(F)(F)C(F)(F)C(F)(F)C(F)(F)F`, in [1], the Potency result is “inactive”.

As to `CC(=O)Oc1cccc2c1C(=O)c1c(OC(C)=O)cc(C(=O)O)cc1C2=O`, the Potency result in test [1] and in test [6] was “inactive” throughout. In addition, the molecule was called inactive in test [2], in test [3], in [4], in [7], in test [8] and in test [9]. Further, the Potency in test [5] is 21.1 µM (active).

Turning to `CCCCCCCCCCCCCCCCCC[N+](C)(C)CCC[Si](OC)(OC)OC`, the Potency entry in test [1] was “inactive”.

On to `S=C=Nc1ccc(N=C=S)cc1`, for which the Potency entry in [1] was “inactive”.

With `COc1ccc2nc(NC(=O)Nc3ccccc3)sc2c1`, the outcome in test [2], in [3], in [10], in test [4], in test [12] and in test [7] was inactive. Also, the outcome in test [8], in [13], in test [14] and in [9] was inactive. Also, the Potency entry in [5], in test [11] and in test [6] was “inactive” each time.

Consider `CC(C)[C@H](N)C(=O)OCC(CO)OCn1cnc2c(=O)[nH]c(N)nc21` (stereo partly specified), for which, in test [1], the Potency result is “inactive”.

Turning to `O=C(OCc1ccccc1)c1cccnc1`, in test [1], the Potency result was “inactive”.

Consider `O=c1[nH]c(=O)n([C@H]2C[C@H](O)[C@@H](CO)O2)cc1/C=C/Br`, for which the Potency result in test [1] is “inactive”.

Take `CN[C@@H]1[C@@H](O[C@H]2O[C@H](CO)[C@@H](N)[C@H](O)[C@H]2O)O[C@H]2C[C@@H](N)[C@@H](O[C@H]3[C@H](O)[C@@H](O)[C@H](N)C[C@@H]3N)O[C@@H]2[C@@H]1O`: the Potency result in test [1] was “inactive”.

Take `CCN(CC)CCOC[C@H]1O[C@@H](O)[C@H](OCCN(CC)CC)[C@@H](O)[C@@H]1O`: the Potency entry in test [1] is “inactive”.

As to `CC(C)OC(=O)Nc1ccc2nc(-c3cscn3)[nH]c2c1`, the Potency in test [1] was 4.61 µM (active).
